Our source for the composite z-score and z-score values is PubChem BioAssay.

Assay [1] can be described thus: compounds binding Alexa647 anti-His antibody – biochemical, small-molecule microarray, 635 nm fluorescence, artefact control for SMM control protein annotation, primary screen (AID 1128).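 Further: score merges feature fluorescence with signal-to-noise for each printed compound spot.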 Conditions: higher = more signal.
Assay [2] has as its system Human papillomavirus type 1a E7 protein (residues 1-88). The assay is described as follows: HPV1a E7 small-molecule binders, primary screen, biochemical, small-molecule microarray, residues 1-88, 635 nm (AID 1129). Conditions: small-molecule microarray binding, fluorescence 635 nm; higher = more signal.
In assay [3] the target is Focal adhesion kinase 1 (Homo sapiens) (UniProt Q05397). The experiment in a line: PTK2 protein binding on printed compound slides – biochemical, small-molecule microarray, 635/667 nm fluorescence, BSA, DTT, primary screen (AID 1130).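 Further: composite of spot emission at 667 nm and signal to noise over triplicate slides.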 Conditions: 635 nm fluorescence, higher = more signal.
Assay [4] relates to Fibrinogen (Alexa647-labelled). The assay is described as follows: Alexa647-fibrinogen binding to printed small molecules – biochemical, small-molecule microarray, 635/667 nm fluorescence, artefact control for SMM control-protein annotation, profiling panel (AID 1131).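 Further: z-score merges 667 nm fluorescence with per-spot signal-to-noise over triplicate slides.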 The settings on record: fibrinogen-A647 binding fluorescence, higher = more signal.
Assay [5] has as its target Follistatin (Homo sapiens) (UniProt P19883). The assay is described as follows: FST protein binding to printed compounds – biochemical, small-molecule microarray, 635/667 nm fluorescence, primary screen (AID 1132). The settings on record: 635 nm fluorescence, higher = more signal.
In assay [6] the target is Fibroblast growth factor 2 (Homo sapiens) (UniProt P09038). The assay is described as follows: basic fibroblast growth factor binding to printed compounds – biochemical, small-molecule microarray, 635/667 nm fluorescence, primary screen (AID 1133). The settings on record: FGF2, fluorescence 635/667, higher = more signal.
A short description of assay [7]: JC-1 mitochondrial potential readout, lung cancer cells – cell-based, A549, JC-1 fluorescence, basal, 24 h, 100 nL, profiling panel (AID 1138).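 Further: A549 lung adenocarcinoma cells under basal conditions with no added stimulus; test concentration not given here.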 The settings on record: higher = more signal.
A further assay has as its system Lefty1. The experiment in a line: Lefty1 protein binding to printed compounds – biochemical, small-molecule microarray, 635/667 nm fluorescence, primary screen (AID 1139). The settings on record: fluorescence 635/667, higher = more signal.
In assay [8] the test system is wheat germ agglutinin (Triticum aestivum), Alexa647-labelled. The experiment in a line: Alexa647-WGA lectin binding to printed small molecules – biochemical, small-molecule microarray, 635/667 nm fluorescence, artefact control for SMM control-protein annotation, profiling panel (AID 1140).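 Further: score merges 667 nm feature emission with signal to noise over triplicate slides.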 Conditions: WGA-A647 binding, 635 nm fluorescence, higher = more signal.
Assay [9] addresses Luciferin 4-monooxygenase (Photinus pyralis) (UniProt P08659). The experiment in a line: inhibition of purified Photinus pyralis luciferase – biochemical, luminescence, purified enzyme, 2006 set, primary screen (AID 1141).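 Further: cell-free assay with purified firefly luciferase at 100 ng per well in PBS; test concentration not given here.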 Conditions: purified firefly luciferase, SteadyGlo luminescence, 30 min; higher = more signal, called active from +8 up or from −8 down.
Assay [10] concerns Wnt5a (protein binding on small-molecule microarray). The assay is described as follows: small molecules binding Wnt5a protein – biophysical, small-molecule microarray, 635/667 nm fluorescence, primary screen (AID 1142).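 Further: fluorescence read at 667 nm with signal to noise per printed feature.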 Conditions: 635 nm fluorescence, higher = more signal.
Assay [11] is described as follows: ATP-based viability of Huh7 replicon cells – cell-based, CellTiter-Glo luminescence, basal, 48 h, cytotoxicity control for HCV replication inhibitor project, primary screen (AID 1143).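 Further: Huh7 hepatoma cells carrying a hepatitis C replication reporter with no stimulus; test concentration not given here.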 The settings on record: higher = more signal, called active from +8 up or from −8 down. For orientation: A replicon is a self-replicating genome or part of one, used to study replication in cells.

A short description of assay [12]: Pseudomonas biofilm growth suppression – PAO1 strain, BacTiter-Glo luminescence, LB-PBS, primary screen (AID 1144). Conditions: P. aeruginosa PAO1 biofilm, 12 h, higher = more signal.
Assay [13] can be described thus: basal CRE-LacZ reporter activity in PC12 – cell-based, unstimulated, primary screen (AID 1145). Conditions: no forskolin, luminescence, 4.5 h, higher = more signal, called active from +8 up or from −8 down.
The nature of assay [14]: forskolin-driven CRE-LacZ activity in PC12 – cell-based, CRE-LacZ reporter, forskolin-stimulated, primary screen (AID 1146).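 Further: PC12 cells with 6xCRE LacZ reporter stimulated by forskolin 10 µM; beta-galactosidase reporter signal reflecting CREB driven transcription.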 Conditions: luminescence, 4.5 h, higher = more signal, called active from +8 up or from −8 down.
Assay [15] concerns the target Streptavidin (Streptomyces avidinii) (UniProt P22629). The assay is described as follows: compounds binding control protein streptavidin – biophysical, small-molecule microarray, 635/667 nm fluorescence, artefact control for SMM compound annotation, primary screen (AID 1147).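 Further: signal reflects streptavidin binding to arrayed compounds as a control protein.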 The settings on record: higher = more signal.
Assay [16] in a line: probe aInhba binding on compound microarray – biochemical, small-molecule microarray, 635/667 nm fluorescence, primary screen (AID 1148).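 Further: score merges 667nm spot fluorescence with signal-to-noise for antibody binding to printed compounds.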 The settings on record: higher = more signal.
The target in assay [17] is Torsin-1A (Homo sapiens) (UniProt O14656). The assay is described as follows: TOR1A wild-type binding on microarray – cell lysate, small-molecule microarray, lysate, 635/667 nm, primary screen (AID 1149). Conditions: COS7 hTOR1A-WT lysate, 635 nm fluorescence, higher = more signal.
The target is the same in assay [18]. The assay is described as follows: torsin A mutant lysate binding on microarrays – cell lysate, small-molecule microarray, COS7 lysate, 635/667 nm fluorescence, primary screen (AID 1150).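 Further: score pools 667 nm emission and signal to noise measuring lysate protein binding.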 Conditions: COS7 hTOR1A mutant lysate, 635 nm fluorescence, higher = more signal.
Assay [19] deals with Sonic hedgehog protein (Shh). The experiment in a line: Sonic hedgehog microarray binding compounds – biochemical, small-molecule microarray, 635/667 nm fluorescence, primary screen (AID 1151).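 Further: Shh protein binding to compounds spotted on small-molecule microarray slides; score combines spot fluorescence intensity with signal-to-noise across triplicate slides.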 The settings on record: 635 nm fluorescence, higher = more signal.

Activity calls are given as the source filed them. Unless noted, how the calls were made is not given here.

Sequence of Luciferin 4-monooxygenase (Photinus pyralis) (P08659 whole entry, looked up): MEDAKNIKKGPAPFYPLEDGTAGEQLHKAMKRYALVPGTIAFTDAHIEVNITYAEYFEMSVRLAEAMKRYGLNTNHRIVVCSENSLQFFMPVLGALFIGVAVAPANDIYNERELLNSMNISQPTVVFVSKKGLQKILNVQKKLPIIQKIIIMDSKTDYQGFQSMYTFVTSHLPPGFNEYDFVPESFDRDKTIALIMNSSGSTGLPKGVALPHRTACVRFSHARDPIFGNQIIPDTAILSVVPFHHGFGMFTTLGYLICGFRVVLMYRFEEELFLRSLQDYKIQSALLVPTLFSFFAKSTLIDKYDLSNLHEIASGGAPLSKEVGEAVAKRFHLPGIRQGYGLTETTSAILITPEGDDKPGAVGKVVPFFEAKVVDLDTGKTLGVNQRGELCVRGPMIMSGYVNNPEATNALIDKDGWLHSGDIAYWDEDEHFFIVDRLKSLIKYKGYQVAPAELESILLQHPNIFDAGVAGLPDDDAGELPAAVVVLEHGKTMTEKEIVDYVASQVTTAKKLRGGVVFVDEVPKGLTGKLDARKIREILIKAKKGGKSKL
Sequence of Fibroblast growth factor 2 (Homo sapiens) (P09038 whole entry, looked up): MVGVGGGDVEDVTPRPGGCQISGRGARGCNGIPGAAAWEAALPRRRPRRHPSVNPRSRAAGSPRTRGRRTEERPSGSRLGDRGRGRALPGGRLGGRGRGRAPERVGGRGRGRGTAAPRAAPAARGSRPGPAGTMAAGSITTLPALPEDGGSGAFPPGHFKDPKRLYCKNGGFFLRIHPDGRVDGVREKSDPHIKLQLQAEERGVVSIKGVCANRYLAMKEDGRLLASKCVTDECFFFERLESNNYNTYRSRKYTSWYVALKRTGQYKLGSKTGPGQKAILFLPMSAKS
Sequence of Streptavidin (Streptomyces avidinii) (P22629 whole entry, looked up): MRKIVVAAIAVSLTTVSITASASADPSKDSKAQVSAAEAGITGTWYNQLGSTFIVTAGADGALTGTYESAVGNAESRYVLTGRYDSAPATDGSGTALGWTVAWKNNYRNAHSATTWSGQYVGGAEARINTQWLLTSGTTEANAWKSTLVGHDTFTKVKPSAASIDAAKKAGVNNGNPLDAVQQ
Sequence of Follistatin (Homo sapiens) (P19883 whole entry, looked up): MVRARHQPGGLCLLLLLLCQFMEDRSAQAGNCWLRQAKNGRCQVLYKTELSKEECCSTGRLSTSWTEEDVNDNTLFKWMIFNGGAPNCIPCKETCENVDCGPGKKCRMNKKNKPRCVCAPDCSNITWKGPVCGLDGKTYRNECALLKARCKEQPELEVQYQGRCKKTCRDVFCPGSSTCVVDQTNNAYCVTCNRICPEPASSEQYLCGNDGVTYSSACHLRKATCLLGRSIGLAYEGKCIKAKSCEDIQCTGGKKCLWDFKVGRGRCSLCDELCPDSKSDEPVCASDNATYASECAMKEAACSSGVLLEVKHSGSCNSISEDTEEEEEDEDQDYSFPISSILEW
Sequence of Focal adhesion kinase 1 (Homo sapiens) (Q05397 whole entry, looked up): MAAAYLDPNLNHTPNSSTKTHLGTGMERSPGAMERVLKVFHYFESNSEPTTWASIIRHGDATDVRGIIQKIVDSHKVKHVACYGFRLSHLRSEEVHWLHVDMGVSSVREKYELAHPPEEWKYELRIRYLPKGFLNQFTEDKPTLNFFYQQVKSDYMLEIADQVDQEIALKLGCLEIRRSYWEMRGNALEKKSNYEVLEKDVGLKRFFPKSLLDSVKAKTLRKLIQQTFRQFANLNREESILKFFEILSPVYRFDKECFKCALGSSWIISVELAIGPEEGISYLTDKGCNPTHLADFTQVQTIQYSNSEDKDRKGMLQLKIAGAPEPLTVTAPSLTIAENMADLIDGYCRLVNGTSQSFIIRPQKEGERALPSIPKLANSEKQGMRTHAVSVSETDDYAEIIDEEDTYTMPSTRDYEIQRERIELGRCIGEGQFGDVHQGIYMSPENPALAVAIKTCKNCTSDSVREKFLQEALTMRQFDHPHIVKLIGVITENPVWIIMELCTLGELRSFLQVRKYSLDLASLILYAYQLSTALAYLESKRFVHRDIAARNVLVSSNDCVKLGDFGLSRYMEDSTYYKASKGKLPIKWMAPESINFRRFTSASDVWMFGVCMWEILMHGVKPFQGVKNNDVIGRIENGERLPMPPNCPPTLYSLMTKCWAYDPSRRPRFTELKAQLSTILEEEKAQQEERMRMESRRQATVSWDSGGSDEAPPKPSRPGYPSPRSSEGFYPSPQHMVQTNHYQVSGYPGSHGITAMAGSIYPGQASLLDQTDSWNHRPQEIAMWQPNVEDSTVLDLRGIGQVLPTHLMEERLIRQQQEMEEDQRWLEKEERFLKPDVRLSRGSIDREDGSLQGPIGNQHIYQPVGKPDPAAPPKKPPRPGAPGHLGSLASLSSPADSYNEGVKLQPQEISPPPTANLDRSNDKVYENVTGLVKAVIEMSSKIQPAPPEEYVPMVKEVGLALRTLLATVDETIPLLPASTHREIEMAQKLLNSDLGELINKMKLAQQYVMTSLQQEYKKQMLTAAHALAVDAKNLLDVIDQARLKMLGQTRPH
Sequence of Torsin-1A (Homo sapiens) (O14656 whole entry, looked up): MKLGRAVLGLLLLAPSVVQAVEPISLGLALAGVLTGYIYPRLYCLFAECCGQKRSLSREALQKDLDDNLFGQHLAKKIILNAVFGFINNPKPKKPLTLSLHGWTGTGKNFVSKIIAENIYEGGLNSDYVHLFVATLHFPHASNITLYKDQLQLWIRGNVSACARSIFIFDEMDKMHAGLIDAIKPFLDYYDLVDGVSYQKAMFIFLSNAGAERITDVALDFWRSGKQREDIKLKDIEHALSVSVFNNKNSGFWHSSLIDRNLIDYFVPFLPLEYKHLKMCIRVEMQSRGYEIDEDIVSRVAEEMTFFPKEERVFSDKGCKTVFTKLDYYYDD

Consider `CCC(CC)C(O)C1C=CC2C(=O)N(c3ccccc3)C(=O)C2N1Nc1ccc(C(C)C)cc1` (stereo not given), for which the composite z-score is 0.489 in assay [1]; 1.22 in assay [2]; 0.902 in [3]; 0.978 in assay [4]; 1.01 in [5]; 0.524 in assay [6]. Further, the composite z-score with Lefty1 is 0.0342; in assay [8] it was 1.08; in [10], 0.578; in assay [15] it was 0.792; in assay [16], -0.0021; with Torsin-1A (Homo sapiens) [17], 0.393. In addition, the values for the composite z-score (in the assay with Torsin-1A (Homo sapiens) [18]; in [19]) were 0.41 and -0.0854, respectively. The z-score is -0.202 in assay [7]; -1.58 (inactive) in assay [9]; -0.382 (inactive) in [11]; -0.0181 (inactive) in [12]; -0.136 (inactive) in assay [13]; -0.156 (inactive) in assay [14].
As for `COc1ccc([Si](C)(C)[C@@H]2[C@@H](CC(=O)N(CCO)Cc3ccccc3)O[C@]3(C(=O)N(Cc4cccc(N5C(=O)c6cccc7cccc5c67)c4)c4ccccc43)[C@H]2C)cc1`, the composite z-score in assay [1] was 0.63; in assay [2], -0.46; in assay [3] it was 0.994; in assay [4], 0.725; in [5] it was 1.1; in [6] it was 1.72. Besides, the composite z-score in the assay on Lefty1 was 0.972; in assay [8], 0.369; in assay [10], -0.164; in assay [15] it was -0.24; in [16] it was -0.0762; with Torsin-1A (Homo sapiens) [17] it was -0.0207. In addition, the composite z-score is 0.502 in the assay with Torsin-1A (Homo sapiens) [18] and 0.982 in [19]. Moreover, the z-score is -0.538 in assay [7]; 0.187 (inactive) in assay [9]; -5.84 (inactive) in [11]; -1.02 (inactive) in [12]; -0.999 (inactive) in assay [13]; -0.823 (inactive) in [14].
As to `O=C1O[C@H](c2ccccc2)[C@H](c2ccccc2)N2[C@H]1[C@@H](C(=O)Nc1nc3ccccc3s1)[C@]1(C(=O)Nc3ccc(C#CCCO)cc31)[C@H]2c1ccc(O)cc1`, the composite z-score came to 0.917 in assay [1]; 1.18 in assay [2]; 0.306 in assay [3]; 0.982 in [4]; 1.26 in [5]; 0.585 in assay [6]. For the same compound, the composite z-score was 1.23 in the assay on Lefty1; 1.1 in assay [8]; -0.11 in [10]; 1.09 in assay [15]; -0.176 in [16]; 0.232 with Torsin-1A (Homo sapiens) [17]. Besides, the values for the composite z-score (with Torsin-1A (Homo sapiens) [18]; in assay [19]) were 0.7 and 1.36, respectively. In addition, the z-score in assay [7] was -2.34; in assay [9], 0.198 (inactive); in [11] it was 0.358 (inactive); in [12], -0.911 (inactive); in [13], -0.141 (inactive); in [14], -0.782 (inactive).
